The panel holds about 79,000 compounds, 15% with a hit somewhere; the sample as a whole holds those more often. Calls of active or inactive are those of the source. Rule as the data show it: active = growth inhibition above about 70%; inactive = the rest.
Experiments:
[1] = NCI Yeast Anticancer Drug Screen. Data for the wt2 strain (AID 169);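 also: 0% = growth of vehicle-treated yeast cultures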; settings: S. cerevisiae wt2 strain growth inhibition, stronger effect = higher value
Outline: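 This strain belongs to a panel of yeast strains with defined genetic alterations in DNA damage repair or cell cycle control. Compounds are applied, and growth inhibition is measured against vehicle-treated cultures.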

[2] = NCI Yeast Anticancer Drug Screen. Data for the mlh1 strain (AID 171);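 also: 0% = growth of vehicle-treated control cultures of the same strain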; settings: S. cerevisiae mlh1 strain growth inhibition, stronger effect = higher value
Outline: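 Growth of the mutant yeast strain after compound exposure, expressed as inhibition relative to vehicle-only controls.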

[3] = NCI Yeast Anticancer Drug Screen. Data for the sgs1 strain (AID 173);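 also: 0% = growth of vehicle-only control cultures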; settings: S. cerevisiae sgs1 mutant, stronger effect = higher value
Outline: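 Growth of a yeast strain bearing a defined genetic alteration is measured after compound treatment. Inhibition is expressed relative to vehicle-only controls.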

[4] = NCI Yeast Anticancer Drug Screen. Data for the mlh1 rad18 strain (AID 175); settings: S. cerevisiae mlh1 rad18 strain growth inhibition, stronger effect = higher value
Outline: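 Read-out is yeast growth inhibition, calculated against vehicle-only controls. The compound was applied to a strain engineered with DNA damage repair alterations.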

[5] = NCI Yeast Anticancer Drug Screen. Data for the rad18 strain (AID 177); settings: S. cerevisiae rad18 mutant growth inhibition, stronger effect = higher value
Outline: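 Growth of the mutant yeast strain after compound exposure, normalised to vehicle-only cultures.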

[6] = NCI Yeast Anticancer Drug Screen. Data for the rad52 strain (AID 147);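 also: 0% = growth of vehicle-treated control cultures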; settings: S. cerevisiae rad52 mutant growth inhibition, stronger effect = higher value
Outline: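 Compounds are applied to a genetically defined yeast strain lacking normal DNA damage repair, and inhibition of growth is expressed relative to cultures given vehicle only.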

[7] = NCI Yeast Anticancer Drug Screen. Data for the wt1 strain (AID 149);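 also: 0% = growth of vehicle-treated wt1 cultures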; settings: S. cerevisiae wt1 strain (SPY 50644) growth inhibition, stronger effect = higher value
Outline: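 wt1 strain grown with compound or vehicle; inhibition taken from the growth difference.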

[8] = NCI Yeast Anticancer Drug Screen. Data for the rad50EPP+ strain (AID 151);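 also: 0% = growth of vehicle-treated control cultures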; settings: S. cerevisiae rad50 mutant strain, stronger effect = higher value
Outline: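 Compounds were applied to the rad50EPP+ yeast strain, which bears a defined DNA repair alteration, and growth inhibition was determined relative to vehicle-treated cultures.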

[9] = NCI Yeast Anticancer Drug Screen. Data for the mgt1 strain (AID 153); settings: S. cerevisiae mgt1 mutant growth inhibition, stronger effect = higher value
Outline: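 Strain: mgt1 yeast, one of a set carrying defined DNA damage repair or cell cycle control alterations. Compound-treated growth compared with vehicle.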

[10] = NCI Yeast Anticancer Drug Screen. Data for the rad50 strain (AID 155);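 also: 0% = growth of vehicle-only cultures of the same strain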; settings: S. cerevisiae rad50 strain growth inhibition, stronger effect = higher value
Outline: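 DNA repair mutant yeast, compound exposure, growth read-out; inhibition is taken relative to vehicle.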

[11] = NCI Yeast Anticancer Drug Screen. Data for the mec2-1 strain (AID 157); settings: S. cerevisiae mec2-1 strain, stronger effect = higher value
Outline: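 Strain: mec2-1 (DNA repair/cell cycle alteration). Compound exposure, then growth measured; inhibition expressed relative to vehicle.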

[12] = NCI Yeast Anticancer Drug Screen. Data for the rad14 strain (AID 159);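 also: 0% = growth of vehicle-treated control cultures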; settings: S. cerevisiae rad14 strain growth inhibition, stronger effect = higher value
Outline: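 DNA repair-defective yeast, compound-exposed; % growth inhibition derived by comparison with vehicle-treated controls.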

[13] = NCI Yeast Anticancer Drug Screen. Data for the sgs1 mgt1 strain (AID 161);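 also: 0% = growth of cultures given vehicle only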; settings: S. cerevisiae sgs1 mgt1 strain, stronger effect = higher value
Outline: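 Test agents were incubated with a DNA-repair-mutant yeast strain. Growth was then read and compared against vehicle-treated controls.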

[14] = NCI Yeast Anticancer Drug Screen. Data for the CLN2oe strain (AID 163);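 also: 0% = growth of vehicle-only control cultures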; settings: S. cerevisiae CLN2oe strain, stronger effect = higher value
Outline: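 Growth of a genetically modified yeast strain is measured after compound exposure and compared with cultures given vehicle alone.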

[15] = NCI Yeast Anticancer Drug Screen. Data for the cln2 rad14 strain (AID 165);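 also: 0% = growth equal to vehicle treated cultures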; settings: S. cerevisiae cln2 rad14 strain, stronger effect = higher value
Outline: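 Compounds are applied to the cln2 rad14 yeast strain, and growth is then compared with that of vehicle-treated cultures to give inhibition.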

[16] = NCI Yeast Anticancer Drug Screen. Data for the bub3 strain (AID 167); settings: S. cerevisiae bub3 mutant strain, stronger effect = higher value
Outline: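 In this screen, a yeast mutant lacking normal mitotic checkpoint function is challenged with compound. Relative growth versus vehicle gives the inhibition value.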

[17] = at 5.0 µM (retest, dose inferred, filed as 0.5)
[18] = at 50.0 µM (retest, dose inferred, filed as 5.0)

Measured: growth inhibition

COc1ccc2cc(C(C)C(=O)N3CCOC3=O)ccc2c1 (centres undefined)
inactive: [1]; at 1.2 µM -41% | [1]; at 3.7 µM -41% | [1]; at 11.0 µM -34% | [1]; at 33.0 µM -28% | [1]; at 100.0 µM -7% | [2]; at 1.2 µM 21% | [2]; at 3.7 µM 10% | [2]; at 11.0 µM 11% | [2]; at 33.0 µM 21% | [2]; at 100.0 µM 64% | [3]; at 1.2 µM -2% | [3]; at 3.7 µM -12% | [3]; at 11.0 µM -2% | [3]; at 33.0 µM 3% | [3]; at 100.0 µM 27% | [4]; [17] -28% | [4]; at 50.0 µM 44.1% | [5]; at 1.2 µM 13% | [5]; at 3.7 µM 10% | [5]; at 11.0 µM 9% | [5]; at 33.0 µM 4% | [5]; at 100.0 µM 21%
active: [4]; [18] 78%

CC(=O)CCC1=C(C)C(=O)C(=O)C(C)=C1O
active: [6]; at 100.0 µM 91% | [7]; at 100.0 µM 80% | [9]; at 100.0 µM 80% | [10]; at 100.0 µM 89% | [11]; at 100.0 µM 83% | [12]; at 100.0 µM 85% | [14]; at 100.0 µM 74% | [16]; at 50.0 µM 75% | [16]; at 100.0 µM 89% | [1]; at 100.0 µM 94% | [2]; at 100.0 µM 96% | [3]; at 100.0 µM 91% | [5]; at 100.0 µM 90%
inactive: [6]; at 1.2 µM -2% | [6]; at 3.7 µM -3% | [6]; at 11.0 µM -4% | [6]; at 33.0 µM 20% | [7]; at 1.2 µM -4% | [7]; at 3.7 µM -8% | [7]; at 11.0 µM -3% | [7]; at 33.0 µM 7% | [8]; at 1.2 µM -2% | [8]; at 3.7 µM -1% | [8]; at 11.0 µM 0% | [8]; at 33.0 µM 7% | [8]; at 100.0 µM 16% | [9]; at 1.2 µM -17% | [9]; at 3.7 µM 0% | [9]; at 11.0 µM 4% | [9]; at 33.0 µM 8% | [10]; at 1.2 µM 0% | [10]; at 3.7 µM 9% | [10]; [17] -6% | [10]; at 11.0 µM 14% | [10]; at 33.0 µM 34% | [10]; [18] 42% | [10]; at 50.0 µM 7.5% | [11]; at 1.2 µM -3% | [11]; at 3.7 µM -6% | [11]; [17] -4% | [11]; at 11.0 µM -9% | [11]; at 33.0 µM 13% | [11]; [18] 12% | [11]; at 50.0 µM 34.7% | [12]; at 1.2 µM -2% | [12]; at 3.7 µM -1% | [12]; at 11.0 µM 5% | [12]; at 33.0 µM 27% | [13]; [17] 6% | [13]; [18] 25% | [13]; at 50.0 µM 39% | [14]; at 1.2 µM 1% | [14]; at 3.7 µM 7% | [14]; at 11.0 µM 7% | [14]; at 33.0 µM 20% | [15]; [17] -6% | [15]; [18] 16% | [15]; at 50.0 µM 14.1% | [16]; at 1.2 µM -5% | [16]; at 3.7 µM -16% | [16]; [17] -14% | [16]; at 11.0 µM 6% | [16]; at 33.0 µM 17% | [16]; [18] 15% | [1]; at 1.2 µM -3% | [1]; at 3.7 µM -3% | [1]; at 11.0 µM -1% | [1]; at 33.0 µM 23% | [2]; at 1.2 µM -5% | [2]; at 3.7 µM -3% | [2]; at 11.0 µM -23% | [2]; at 33.0 µM 13% | [3]; at 1.2 µM -3% | [3]; at 3.7 µM -6% | [3]; at 11.0 µM -2% | [3]; at 33.0 µM 22% | [4]; [17] -28% | [4]; [18] 46% | [4]; at 50.0 µM 20.4% | [5]; at 1.2 µM -4% | [5]; at 3.7 µM -7% | [5]; at 11.0 µM -3% | [5]; at 33.0 µM 14%

CCCCCCCCCCCCCCCCCCNc1nc(=O)n(C2CC(OP(=O)(O)OCC3OC(n4cc(F)c(=O)[nH]c4=O)CC3O)C(CO)O2)cc1F (centres undefined)
inactive: [6]; at 1.2 µM 14% | [6]; at 3.7 µM 12% | [6]; at 11.0 µM -1% | [6]; at 33.0 µM 11% | [6]; at 100.0 µM 66% | [7]; at 1.2 µM 4% | [7]; at 3.7 µM -4% | [7]; at 11.0 µM -13% | [7]; at 33.0 µM -8% | [7]; at 100.0 µM 46% | [8]; at 1.2 µM 9% | [8]; at 3.7 µM 12% | [8]; at 11.0 µM 7% | [8]; at 33.0 µM 8% | [8]; at 100.0 µM 23% | [9]; at 1.2 µM 25% | [9]; at 3.7 µM 8% | [9]; at 11.0 µM -1% | [9]; at 33.0 µM 32% | [10]; at 1.2 µM 27% | [10]; at 3.7 µM 28% | [10]; [17] 34% | [10]; at 11.0 µM 22% | [10]; at 33.0 µM 37% | [11]; at 1.2 µM 9% | [11]; at 3.7 µM 15% | [11]; [17] 24% | [11]; at 11.0 µM 3% | [11]; at 33.0 µM -1% | [11]; at 100.0 µM 61% | [12]; at 1.2 µM 9% | [12]; at 3.7 µM 0% | [12]; at 11.0 µM 3% | [12]; at 33.0 µM -4% | [12]; at 100.0 µM 51% | [13]; [17] 59% | [14]; at 1.2 µM -23% | [14]; at 3.7 µM -33% | [14]; at 11.0 µM -42% | [14]; at 33.0 µM -9% | [14]; at 100.0 µM 54% | [15]; [17] 7% | [15]; [18] 68% | [16]; at 1.2 µM 4% | [16]; at 3.7 µM 5% | [16]; [17] 15% | [16]; at 11.0 µM -27% | [16]; at 33.0 µM -10% | [16]; at 50.0 µM 68.3% | [16]; at 100.0 µM 40% | [1]; at 1.2 µM -38% | [1]; at 3.7 µM -34% | [1]; at 11.0 µM -68% | [1]; at 33.0 µM 15% | [2]; at 1.2 µM 10% | [2]; at 3.7 µM 19% | [2]; at 11.0 µM 7% | [2]; at 33.0 µM 18% | [4]; [17] 34% | [5]; at 1.2 µM 9% | [5]; at 3.7 µM -9% | [5]; at 11.0 µM -16% | [5]; at 33.0 µM 35%
active: [9]; at 100.0 µM 77% | [10]; [18] 88% | [10]; at 50.0 µM 83.9% | [10]; at 100.0 µM 88% | [11]; [18] 91% | [11]; at 50.0 µM 89.4% | [13]; [18] 95% | [13]; at 50.0 µM 87.7% | [15]; at 50.0 µM 86.3% | [16]; [18] 93% | [1]; at 100.0 µM 79% | [2]; at 100.0 µM 75% | [4]; [18] 93% | [4]; at 50.0 µM 86% | [5]; at 100.0 µM 89%
